High-throughput results (PubChem)
The list is not random: actives were taken first. Their share in the collection is about 7.3%.
Rab9 promoter act – qHTS Assay for Rab9 Promoter Activators; Potency, µM (series often up to 9.22 µM), without a hit: at the top dose activation, negative = inhibition, actives largely listed as activators; Huh7 Rab9 promoter-luciferase reporter, luminescence, 24 h; 2.8% of 320,000 active; further: % of control where 0% means no effect; nearly all actives have a fitted effect of over 60% in size
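Cells were plated at 1500 per well in reduced-serum medium with 10% FBS and left 2 h. Compound in DMSO was then added for 24 h at 37 °C. Reporter signal was read by luminescence after 10 min with luciferase detection reagent.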
SMN2 splice enh – qHTS Assay for Enhancers of SMN2 Splice Variant Expression; HEK293 SMN2-luciferase splicing reporter, luminescence, 30-36 h; Potency, µM (series often up to 46.1 µM), without a hit: at the top dose activity change, positive = activation, usual class: activators; 2.8% of 210,000 active; further: % of control where 0% means no effect; nearly all actives have a fitted effect of over 55% in size
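qHTS luciferase splicing reporter: luminescence rises when SMN2 exon 7 is included in transfected HEK293 cells. Compound exposure lasted 30-36 h at 37C, with 4.5 mM final sodium butyrate as control, followed by a ONE-Glo read.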
FLuc modulator – qHTS profiling assay for firefly luciferase inhibitor/activator using purifed enzyme and Km concentrations of substrates (counterscreen for miR-21 project); 6.9% of 360,000 active; Potency, µM (top dose mostly 57.5 µM), inactives show top-dose activity change, negative = inhibition, most hits filed as inhibitors; Luciferin 4-monooxygenase (Photinus pyralis), P08659; purified FLuc, Km substrates, luminescence inhibition;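 further: plate controls were vehicle for no effect and reference inhibitor for full effect; nearly all actives have a fitted effect of over 55% in size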
Target sequence (P08659 whole entry, looked up): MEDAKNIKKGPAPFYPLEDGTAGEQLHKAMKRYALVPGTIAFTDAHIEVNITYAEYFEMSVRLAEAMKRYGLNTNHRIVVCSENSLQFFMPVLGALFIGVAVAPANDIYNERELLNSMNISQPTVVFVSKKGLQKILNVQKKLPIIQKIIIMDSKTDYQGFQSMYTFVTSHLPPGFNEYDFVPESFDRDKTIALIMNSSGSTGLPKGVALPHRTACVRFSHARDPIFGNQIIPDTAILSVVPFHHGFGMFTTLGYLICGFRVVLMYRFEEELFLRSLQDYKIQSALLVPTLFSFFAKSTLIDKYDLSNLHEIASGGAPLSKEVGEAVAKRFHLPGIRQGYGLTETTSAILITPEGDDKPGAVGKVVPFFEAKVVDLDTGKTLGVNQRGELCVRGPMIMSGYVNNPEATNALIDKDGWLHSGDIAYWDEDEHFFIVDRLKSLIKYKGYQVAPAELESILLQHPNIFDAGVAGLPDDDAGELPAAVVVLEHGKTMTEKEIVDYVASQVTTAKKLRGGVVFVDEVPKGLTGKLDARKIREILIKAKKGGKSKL
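Biochemical qHTS of compounds, final roughly 60 µM downward over six points, against 10 nM purified firefly luciferase using Km concentrations of substrates (10 uM D-luciferin, 10 uM ATP) in Tris acetate pH 7.5 buffer; luminescence output.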
NPC1 prom act – qHTS Assay for NPC1 Promoter Activators | Potency, µM (top dose mostly 9.22 µM), for the others: at the top dose activation, usual class: activators | 2.4% of 320,000 active | Huh7 NPC1 promoter luciferase reporter, 24 h | AID 485313, 2010; further: % of control where 0% means no effect; nearly all actives have a fitted effect of over 60% in size
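Compounds in DMSO were transferred onto Huh7 NPC1-luciferase reporter cells pre-incubated 2 h; after 24 h at 37 °C, Amplite reagent was dispensed and luminescence recorded 10 min later.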
ELG1 genotoxic – qHTS screen for small molecules that induce genotoxicity in human embryonic kidney (HEK293T) cells expressing luciferase-tagged ELG1 | Potency, µM (series often up to 46 µM), for inactives: top-dose activity change, positive = activation, usual class: activators | 1.3% of 330,000 active | HEK293T ELG1-luciferase reporter, luminescence, 16 h; further: % of control where 0% means no effect; nearly all actives have a fitted effect of over 60% in size
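ELG1-luciferase HEK293T cells, 2,000/well; compound pinned in; 16 hr, 37 °C, 5% CO2; ONE-Glo, 30 min RT; luminescence on CCD imager.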
p53 reactivator – qHTS assay for re-activators of p53 using a Luc reporter; H1299 p53-A138V BP100-luciferase reporter, luminescence, 24 h; Potency, µM (titrated, usually from 92.2 µM), for the others: at the top dose activity change, positive = activation, actives largely listed as activators; 0.063% of 320,000 active; further: % of control where 0% means no effect; nearly all actives have a fitted effect of over 45% in size
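H1299 (p53-null), stable ts p53-A138V + BP100-Luc; 1000 cells/well, Opti-MEM/10% FBS; cpd 4 pt, 1:5; 24 h, 37 deg C, 5% CO2; detection reagent 10 min RT; luminescence.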
* marks the source's active call; other numbers are inactive results; ? = inconclusive; · = no result given. The call rests on the fitted dose curve; in most records, active means well fitted curve in the direction sought with a large enough effect; inconclusive means small, poorly fitted or top-dose-only effect, or another doubt; inactive means no such curve, though single readings can be large; an effect the other way counts as inactive or inconclusive. Potency means the concentration at half of the fitted maximal effect.

SMILES	Rab9 promoter act	SMN2 splice enh	FLuc modulator	NPC1 prom act	ELG1 genotoxic	p53 reactivator
CCCNC(=O)c1ccc2c(c1)N=C(C)c1c(C)ccc(C)c1S2	·	4µM*	?	·	·	·
COc1ccc(Br)c(C(=O)OCc2cc(=O)oc3cc(C)ccc23)c1	-2%	·	?	-1%	14%	1%
COc1ccc(NC(=O)n2nc(OC(=O)c3cccs3)cc2N)cc1	13%	·	17µM*	12%	?	12%
Cc1cccc(Cn2c(=O)n(Cc3ccccc3)c(=O)c3sc4ccccc4c32)c1	·	10%	1%	·	·	·
Cc1ccc(C(=O)Nc2ccc(Br)cc2)cc1S(=O)(=O)Nc1ccccn1	9%	-18%	1%	3%	-5%	4%
Cc1cccc(OCC(=O)OCc2cc(=O)n3nc(C4CC4)sc3n2)c1	·	·	-1%	·	·	·
COc1ccc2nc(N(Cc3cccnc3)C(=O)c3ccco3)sc2c1	·	·	17µM*	·	·	·
COc1ccc(NC(=O)c2scc(S(=O)(=O)C(C)C)c2N)cc1	1.1µM*	·	6µM*	2.5µM*	?	20%
Cc1ccc(-n2c(C)cc(/C=N/NC(=O)c3ccc(CN4CCOCC4)cc3)c2C)cc1	-1%	-32%	15µM*	-3%	-7%	1%
COc1cccc(Cn2cccc(NC(=O)NCc3ccccc3)c2=O)c1	0%	·	21µM*	0%	0%	·
Cc1nn(C(=O)COc2ccccc2Br)c(C)c1Sc1ccccc1	·	-7%	-12%	·	·	·
COc1ccc(/C(C)=N/Nc2nccnc2Cl)cc1	1.8µM*	·	7.6µM*	?	?	?
Cc1ccnc(NC(=S)NC(=O)c2cccs2)c1	0.79µM*	6.3µM*	4.3µM*	1.6µM*	2.1µM*	·
Cc1cc(C(=O)Nc2nnc(C3CCCCC3)s2)no1	·	4%	?	·	·	·
O=c1[nH]c2ccccc2nc1/C=C(\O)C1CC1	3%	8%	-1%	2%	6%	14%
CC(=O)Nc1ccc(N2CCCCC2)cc1	10%	-10%	-14%	13%	7%	6%
COC(=O)[C@H](COC(C)(C)C)NC(=O)O[C@@H]1C(=O)c2ccc(OC)cc2O[C@H]1c1cccc(C(F)(F)F)c1	·	-1%	·	·	·	·
Cn1c(C(=O)NCCCN2CCCCCC2)cc2c(=O)n(C)c3ccccc3c21	-9%	13µM*	0%	-2%	?	-8%
COc1ccc(OC)c(NC(=O)c2cc3cc(C)ccc3n2C)c1	·	·	-2%	·	·	·
COc1ccc(OC)c(C(=O)Cn2nnc(-c3ccc(N4CCOCC4)cc3)n2)c1	1%	·	9.5µM*	0%	-7%	0%
Cc1nn(C)c(Sc2ccccc2N)c1[N+](=O)[O-]	-5%	10%	?	6%	15%	?
O=C1CC(/C=C/c2ccc(Cl)cc2)=Nc2ccccc2N1	1.3µM*	·	4.3µM*	2.2µM*	?	10%
O=C1CCCc2nc(N3CCCCC3)sc21	28%	?	?	18%	21µM*	?
c1ccc(-c2onc(-c3ccco3)c2-c2ccc3[nH]ccc3c2)cc1	4%	·	19µM*	-1%	-2%	3%
Cn1c(NC(=O)C[n+]2cc(-c3ccc(F)cc3)n3c2CCC3)cc(=O)n(C)c1=O	2%	1%	-10%	1%	3%	-8%
